# proKLK7 act: activators of human kallikrein-7 zymogen. AID 652039. purified proKLK7, EDANS-DABCYL substrate fluorescence; 100% is mature enzyme control, 0% vehicle. activation, % at 7 µM. 370,000 compounds, 0.9% hits. P49862;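 active = activation above the mean of all tested compounds plus 3 SD, computed per campaign excluding outliers beyond control limits, cut at about 13% in these data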
# Target sequence (P49862 whole entry, looked up): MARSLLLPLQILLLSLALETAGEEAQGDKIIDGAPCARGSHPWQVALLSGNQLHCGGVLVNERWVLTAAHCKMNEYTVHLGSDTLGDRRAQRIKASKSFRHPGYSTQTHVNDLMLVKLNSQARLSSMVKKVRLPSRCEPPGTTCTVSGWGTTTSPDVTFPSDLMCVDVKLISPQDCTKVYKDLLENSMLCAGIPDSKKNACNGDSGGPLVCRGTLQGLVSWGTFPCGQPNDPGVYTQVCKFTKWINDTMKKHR
# ADAM10 inh: inhibits human ADAM10. 370,000 compounds, 0.62% hits. inhibition, % at 7 µM. AID 720582. recombinant ADAM10, EDANS/DABCYL FRET peptide cleavage, 3 h;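 active = inhibition above a per-campaign cutoff equal to the mean of compounds falling between control-based bounds plus 3 SD, cut at about 20% in these data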;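 also: 0% = DMSO wells while the 100% control is not disclosed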
# rRNA inh HTS: inhibits bacterial ribosomal RNA function over humanized ribosomes. E. coli WT GFP vs humanized-ribosome RFP mutants, fluorescence, 24 h; hits give low values; DMSO median 0, no signal -100. GFP signal change (wild-type ribosome), % (test concentration not listed). 350,000 compounds, 1.6% hits;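 active = significant combined selectivity score with lowered wild-type GFP, culture density cut under 30%, mutant RFP and density less affected; inactive = any of these conditions unmet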
# ADAM17 inh: inhibitors of human ADAM17 | P78536 | recombinant ADAM17, EDANS/DABCYL FRET peptide cleavage | inhibition, % at 6.95 µM | 370,000 compounds, 0.83% hits | AID 720648;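 active = inhibition above the mean of compounds lying between control limits plus 3 SD, set per campaign, cut at about 8.5% in these data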;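 also: 0% = DMSO-only wells as the low control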
# FGF22 binding-1: FGF22 (human) thermal shift binding; Q9HCT0; recombinant FGF22 thermal shift, SYPRO orange fluorescence; percent of sucrose octasulfate shift, DMSO zero; activity (Tm shift, normalised), % at 9.99 µM; 340,000 compounds, 1.5% hits;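 active = mean Tm shift, scaled 0 neutral to 100 positive control, at about 1.3% or above, every replicate too, limit read from the data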
# Target sequence (Q9HCT0 whole entry, looked up): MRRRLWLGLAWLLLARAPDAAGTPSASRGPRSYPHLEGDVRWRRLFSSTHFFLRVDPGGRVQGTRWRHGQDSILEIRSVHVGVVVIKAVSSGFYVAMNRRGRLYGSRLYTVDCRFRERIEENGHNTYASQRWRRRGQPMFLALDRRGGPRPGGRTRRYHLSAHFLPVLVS
# FGF22 binding-2: binders of human FGF22 by thermal shift; shares compounds with FGF22 binding-1; 1,000 compounds, 2% hits; AID 720646; recombinant FGF22 thermal shift, SYPRO orange fluorescence; thermal shift activity, °C (ΔTm) at 38 µM;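 active = fitted rise in melting shift crosses a set limit at or below the top valid dose tested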
# SYPRO no-protein: counter-screen for FGF22 binders: compound-only thermal shift, no protein; shares compounds with FGF22 binding-1; compound-only SYPRO orange thermal shift counter-screen; AC50, µM (series often up to 38 µM); 1,000 compounds, 2% hits;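 active = rising signal whose fitted curve reaches the 0.54 level within the top valid dose, showing a melting point, actives reach about 13 µM in these data; inactive = the rest, including activity in the opposite direction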; also: value is where the raw curve crosses a fixed level and not half-maximal
# * marks the source's active call; other numbers are inactive results; i = inactive; . = no result shown; ! = not active in a repeat; [ ] = another dose, or the depositor's remark. Most compounds without a hit are left out; they make up all but 3.8% or so of the library.
SMILES,proKLK7 act,ADAM10 inh,rRNA inh HTS,ADAM17 inh,FGF22 binding-1,FGF22 binding-2,SYPRO no-protein
O=C(C1CCCC1)N1[C@@H](CO)[C@@H](c2ccccc2)C12CN(CCC(F)(F)F)C2,.,.,-2,.,.,.,.
COc1ccc(CN(C)C[C@H]2OCCCC[C@@H](C)Oc3ccc(NC(=O)CCC(F)(F)F)cc3C(=O)N([C@@H](C)CO)C[C@@H]2C)cc1,.,.,-1,.,0,.,.
CO[C@@H]1CN(C)C(=O)c2ccc(NC(=O)Nc3ccc4c(c3)OCO4)cc2OC[C@@H](C)N(C)C[C@H]1C,.,.,3,.,.,.,.
CCC(=O)N1[C@@H](CO)[C@@H](c2ccccc2)C12CN(C(=O)Nc1cccc(OC)c1)C2,.,.,2,.,0,.,.
Cc1nc2cc(C(=O)NCc3ccc4c(c3)OCO4)ccc2n1-c1ccc(Br)cc1,0,6,-21,1,1.6*,-0.051,i
CC1(c2nnnn2C2CCCCC2)CCCC(=O)N1CCc1ccc(O)cc1 (stereo unspecified),0,-1,.,-4,.,.,.
C[C@@H]1CN([C@@H](C)CO)C(=O)CCCn2nncc2CO[C@@H]1CN(C)S(=O)(=O)c1ccc(F)cc1,0,-19,8,-4,1.3*!,0.058[42 µM],i
CC(C)NC(=O)Nc1ccc2c(c1)C(=O)N([C@@H](C)CO)C[C@H](C)[C@@H](CN(C)Cc1ccc(C(F)(F)F)cc1)OCCCC[C@@H](C)O2,.,.,4,.,0,.,.
C[C@H](CO)N1C[C@H](C)[C@H](CN(C)C(=O)Nc2ccc(C(F)(F)F)cc2)Oc2cc(-c3ccncc3)ccc2S1(=O)=O,.,.,-5,.,1.4*,-0.2[42 µM],i
C[C@H](CO)N1C[C@H](C)[C@@H](CN(C)C(=O)NC2CCCCC2)Oc2c(NC(=O)Cn3cnnn3)cccc2C1=O,.,.,5,.,.,.,.
Cc1ccc(C)c(N2CCN(C(=O)C34CC5CC(C3)CC(n3nnc(C)n3)(C5)C4)CC2)c1,1,2,-14,5,16*,0.038,i
COc1ccc(CCNC(=O)CCc2ccc(S(=O)(=O)NC(C)C)cc2)cc1OC,0,-6,.,-5,.,.,.
Cc1cc(C(=O)Nc2cccc3c2O[C@H](CN(C)S(=O)(=O)c2c(C)noc2C)[C@H](C)CN([C@H](C)CO)C3=O)n(C)n1,.,.,-1,.,0,.,.
Cc1ccc2c(CN3CCOCC3)cc(=O)oc2c1C,0,-1,5,-2,0,.,.
CC1(C(=O)NS(=O)(=O)c2ccc(Cl)cc2)CCN1C(=O)Cc1ccc(Cl)cc1Cl (stereo unspecified),0,-7,-11,-3,1.5*,0.16,i
CC(C)NC(=O)Nc1ccc2c(c1)C(=O)N([C@H](C)CO)C[C@H](C)[C@H](CN(C)C(=O)Nc1cccc3ccccc13)O2,.,.,-3,.,19*,0.15[42 µM],i
O=C(C1CCCC1)N1CC2(C1)[C@H](c1ccccc1)[C@@H](CO)N2CC1CC1,.,.,2,.,1.6*,0.056[42 µM],i
CC(C)N(C[C@H]1N[C@H](CO)[C@H]1c1ccccc1)S(=O)(=O)c1ccccc1,.,.,0,.,1.4*,0.02[42 µM],i
C[C@H](NC(=O)C[C@@H]1C[C@@H]2c3cc(NC(=O)NC4CCCCC4)ccc3O[C@@H]2[C@H](CO)O1)c1ccccc1,.,.,2,.,0,.,.
Nc1ccccc1-c1nnn(CC(=O)Nc2ccc3c(c2)OCCO3)n1,0,-5,-25*,-4,0,.,.
CCN(CC)S(=O)(=O)c1ccc(N/N=C(\C)c2ccc(OC)cc2O)nc1,-4,4,-33,1,1.4*,0.14,i
O=c1cc[nH]c2ccc(Cl)cc12,0,-24,4,-4,72*,0.18,i
CCC(C)[C@H](NC(=O)N1CCn2c1nc1ccccc12)C(=O)NCCc1ccccc1 (stereo partly specified),0,11,-1,2,14*,0.016,i
Cc1cccc(C(=O)NNC(=O)c2ccc(NS(=O)(=O)c3cccs3)cc2)c1C,0,-12,-2,-4,1.9*,-0.09,i
CS(=O)(=O)N1CC2(C1)[C@@H](c1ccccc1)[C@@H](CO)N2Cc1ccc(F)cc1,.,.,-5,.,1.9*,0.087[42 µM],i
SMILES,proKLK7 act,ADAM10 inh,rRNA inh HTS,ADAM17 inh,FGF22 binding-1,FGF22 binding-2,SYPRO no-protein
CNC[C@@H]1Oc2ncc(Br)cc2C(=O)N([C@@H](C)CO)C[C@@H]1C,.,.,1,.,0,.,.
CCC1CCCCN1C(=O)CCNC(=O)Cn1cnc2ccccc2c1=O (stereo unspecified),0,0,4,0,1.4*,-0.036,i
CNC(=O)C[C@@H]1CC[C@@H]2[C@@H](COc3ccc(NC(=O)Nc4cccc(C)c4)cc3C(=O)N2C)O1,.,.,-1,.,0,.,.
N#C[C@H]1[C@@H](c2ccc(C3=CCCCC3)cc2)[C@@H](CO)N1S(=O)(=O)c1ccccc1,.,.,-1,.,1.9*,-0.2,i
CCC(=O)N1CC2(C1)[C@H](c1ccccc1)[C@H](CO)N2S(=O)(=O)Cc1ccccc1,.,.,0,.,16*,-0.015,i
O=C(C[C@H]1CC[C@@H]2[C@H](COC[C@@H](O)CN2Cc2nccs2)O1)NCc1ccccc1F,.,.,2,.,6.6*,0.048[42 µM],i
C[C@@H]1CN([C@H](C)CO)C(=O)CCCn2nncc2CO[C@H]1CN(C)S(=O)(=O)c1ccc(F)cc1,0,-28,-1,-1,1.2*!,0,i
COc1ccc(C(NC(=O)CC(C)C)c2c(O)ccc3ccccc23)cc1 (stereo unspecified),-3,-30,-13,-14,0,.,.
O=c1c(Cl)c(O)c2cccc3c4ccccc4n1c23,10,i,-13,-298,2.3*,0.16,i
CC(=O)N1[C@@H](CO)[C@@H]2c3ccccc3N(C(=O)c3ccc(F)cc3)C[C@@H]21,.,.,6,.,1.8*,0.11,i
N#CC1=C(N)Oc2ccc3ccc(O)cc3c2C1c1cccnc1 (stereo unspecified),0,4,4,2,0,.,.
COc1cccc(NC(=O)N(C)C[C@@H]2Oc3cc(-c4ccccc4F)ccc3S(=O)(=O)N([C@H](C)CO)C[C@@H]2C)c1,.,.,-5,.,4.0*,-0.21[42 µM],i
Cc1ccc(NCc2nnc(SCC(N)=O)o2)c(C)c1,0,0,14,-3,0,.,.
COc1ccc(CN2C[C@H](C)[C@@H](OC)CN(C)C(=O)c3cc(NC(=O)c4nc5ccccc5s4)ccc3OC[C@H]2C)cc1,.,.,-3,.,-1,.,.
